About 79,000 compounds went through this panel and 15% of them were active in at least one assay; those are over-represented in the sample as a whole. Rule as the data show it: active = growth inhibition above about 70%; inactive = the rest.
Experiments:
[1] = NCI Yeast Anticancer Drug Screen. Data for the rad50 strain (AID 155);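 also: 0% = growth of vehicle-only cultures of the same strain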; settings: S. cerevisiae rad50 strain growth inhibition; at 50.0 µM; active compounds read high
Procedure, shortened: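 Compounds were tested on a yeast strain with an engineered DNA damage repair alteration; the reported value is growth inhibition normalised to vehicle treatment.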

[2] = NCI Yeast Anticancer Drug Screen. Data for the mec2-1 strain (AID 157); settings: S. cerevisiae mec2-1 strain, at 50.0 µM, active compounds read high
Procedure, shortened: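 Strain: mec2-1 (DNA repair/cell cycle alteration). Compound exposure, then growth measured; inhibition expressed relative to vehicle.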

[3] = NCI Yeast Anticancer Drug Screen. Data for the sgs1 mgt1 strain (AID 161);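 also: 0% = growth of cultures given vehicle only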; settings: S. cerevisiae sgs1 mgt1 strain, at 50.0 µM, active compounds read high
Procedure, shortened: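 Mutant yeast exposed to compound; growth scored against vehicle-only wells.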

[4] = NCI Yeast Anticancer Drug Screen. Data for the cln2 rad14 strain (AID 165);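 also: 0% = growth equal to vehicle treated cultures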; settings: S. cerevisiae cln2 rad14 strain, at 50.0 µM, active compounds read high
Procedure, shortened: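 Compounds are applied to the cln2 rad14 yeast strain, and growth is then compared with that of vehicle-treated cultures to give inhibition.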

[5] = NCI Yeast Anticancer Drug Screen. Data for the bub3 strain (AID 167); settings: S. cerevisiae bub3 mutant strain, at 50.0 µM, active compounds read high
Procedure, shortened: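 Growth of a checkpoint-deficient yeast mutant is measured after compound exposure. Values represent inhibition relative to vehicle.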

[6] = NCI Yeast Anticancer Drug Screen. Data for the mlh1 rad18 strain (AID 175); settings: S. cerevisiae mlh1 rad18 strain growth inhibition; at 50.0 µM; active compounds read high
Procedure, shortened: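 Read-out is yeast growth inhibition, calculated against vehicle-only controls. The compound was applied to a strain engineered with DNA damage repair alterations.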

Measured: growth inhibition

CC(=O)/C=C1/NC(C(=O)c2ccccc2)=CNC1c1ccccc1 (stereo unspecified)
inactive: [1] 4.95% | [2] 3.75% | [3] 20.6% | [4] -14.5% | [5] 9.95% | [6] 18.8%

CC1=CC(C)(C)N=C2SC(c3ccc(Cl)cc3)=NN12
inactive: [1] 15.8% | [2] 7.25% | [3] 13.2% | [4] -5.8% | [5] 13.2% | [6] 10.6%

C[N+](C)(C)C1C2(CCCCC2)NC(=O)C12CCCCC2 (stereo unspecified)
inactive: [1] 5.6% | [2] -0.75% | [3] -11.5% | [4] -3.1% | [5] -5.85% | [6] -2.9%

Cc1cc[n+](CCc2c[nH]c3ccccc23)cc1C
inactive: [1] 30.5% | [2] -0.3% | [3] 11.9% | [4] 20.4% | [5] -1.65% | [6] 10.8%

CC(C)NC(=O)OCc1c(COC(=O)NC(C)C)c(-c2ccc(Cl)c(Cl)c2)n2c1C[C@@H](O)C2
inactive: [1] 17.3% | [2] 20% | [3] 21.5% | [4] 38.4% | [5] 11.5% | [6] -44.4%

Cc1ccc(NC(=O)CC#N)c(C)c1
inactive: [1] -11.8% | [2] -10.2% | [3] -17.9% | [4] -40.9% | [5] -0.7% | [6] 4%

CCCCN(CCCC)CCNC(c1ccc(Cl)cc1)c1ccc(OC)cc1 (stereo unspecified)
inactive: [1] 14.5% | [2] 4.3% | [3] 4.45% | [4] -7.85% | [5] 8.35% | [6] 33.4%

O=C(O)/C=C/c1ccccc1Cl
inactive: [1] -9.7% | [2] 10.1% | [3] -1.3% | [4] -25.8% | [5] 0.8% | [6] -9.9%

CCOc1ccccc1C(=O)O
inactive: [1] 13.2% | [2] 6% | [3] 14.2% | [4] 11.4% | [5] -12.1% | [6] 11.4%

O=C(NC(=S)Nc1ccc(Cl)c(Cl)c1)c1cccc([N+](=O)[O-])c1
inactive: [1] -6.45% | [2] 3.35% | [3] 10.9% | [4] 0.65% | [5] -3.2% | [6] 5.7%

O=C(O)/C=C\C(=O)Nc1ccccn1
inactive: [1] -30.6% | [2] -43.8% | [3] -52.7% | [4] -2.65% | [5] -44.9% | [6] -21.4%

Clc1ccccc1C=NCCN=Cc1ccccc1Cl
inactive: [1] -1.75% | [2] -14.8% | [3] -3.5% | [4] 0.5% | [5] 3.4% | [6] 1.15%

O=C(O)c1cccnc1-c1ccccc1
inactive: [1] -3.95% | [2] 23.6% | [3] -9.85% | [4] -4.7% | [5] -12.9% | [6] -12.2%

COC12COC(=O)C1C(c1ccc3c(c1)OCO3)c1cc3c(cc1O2)OCO3 (stereo unspecified)
inactive: [1] 21.8% | [2] -0.6% | [3] 11.5% | [4] 8.95% | [5] 17.4% | [6] -4.7%

COc1ccc(-n2cc3c(=O)nccc-3c3ccccc32)cc1OC
inactive: [1] -9.3% | [2] -12.8% | [3] 1.2% | [4] -10.6% | [5] -18.6% | [6] -0.6%

CN(CCOc1ccccc1)Cc1ccccc1
inactive: [1] 33.1% | [2] 7.15% | [3] 50.7% | [4] 31.3% | [5] 40.1% | [6] 34.4%

Cc1cc2nnc(-c3cccc([N+](=O)[O-])c3)n2c2nnnn12
inactive: [1] 25% | [2] 31.1% | [3] 21.6% | [4] 66.7% | [5] 37.8% | [6] 36.7%

Cc1nc2ccc(S(=O)(=O)Nc3ccccn3)cc2c(=O)n1NS(=O)(=O)c1ccccn1
inactive: [1] 42.6% | [2] 12.1% | [3] 12% | [4] 22.8% | [5] -14.2% | [6] 26.4%

CCCCC1CCC(C(=O)O)=NC1 (stereo unspecified)
inactive: [1] 5.65% | [2] 6.7% | [3] 25.1% | [4] -9.95% | [5] -0.45% | [6] -11.4%

O=C(O)c1ccc(CC2CCCC2)cc1
inactive: [1] 30.8% | [2] 25.9% | [3] 21.4% | [4] -8.2% | [5] -2.35% | [6] 8.85%

CC(C)CCCC(C)C1CCC2(C)C3CCC4C(C)(C)C(OCC(C)(C)C)CCC4(C)C3CCC12C (stereo unspecified)
inactive: [1] 34% | [2] -5.5% | [3] 4.7% | [4] 7.3% | [5] -0.15% | [6] -5.4%

Cc1ccc(/C=N/NS(=O)(=O)c2ccc(/C=C3\NC(=O)NC3=O)cc2)cc1
inactive: [1] -16.8% | [2] -6.1% | [3] -31.4% | [4] -6.55% | [5] -41.2% | [6] 1.75%

CCC/C=N\NS(=O)(=O)c1ccc(NC(C)=O)cc1
inactive: [1] 4.65% | [2] -28.4% | [3] 11.6% | [4] 12.6% | [5] -43.7% | [6] 27.2%

S=C1CSc2c(ccc3ccccc23)N1
inactive: [1] -30.8% | [2] -14.8% | [3] 19.2% | [4] 4.95% | [5] 19.9% | [6] -9.4%

COc1cc(C(=O)N(C)N(C)C)cc(OC)c1OC
inactive: [1] 6.6% | [2] -9.6% | [3] 13.4% | [4] 10.9% | [5] -2.85% | [6] -5.6%

CC(=O)N1Cc2c(nc[nH]c2=O)C1C (stereo unspecified)
inactive: [1] -8.05% | [2] 27.4% | [3] -7.6% | [4] 14.9% | [5] 5.2% | [6] 0.45%

COc1ccc(/C=N/Nc2nc3ccccc3c(=O)n2-c2ccccc2)c(OCc2ccccc2)c1
inactive: [1] 4.7% | [2] 5.2% | [3] 5.5% | [4] -0.1% | [5] 9% | [6] 9.85%

CC(C)CC1NC(=O)CCC(NC(=O)C(Cc2ccc(O)cc2)NC(=O)OCc2ccccc2)C(=O)NC(Cc2ccccc2)C(=O)NC(Cc2ccccc2)NC1=O (stereo unspecified)
inactive: [1] -24.9% | [2] -21.6% | [3] -24% | [4] 8.6% | [5] -7.55% | [6] -18%

CCOC(=O)c1ccc(NC(=O)SCCC(=O)O)cc1
inactive: [1] 20.9% | [2] -19.9% | [3] -7.1% | [4] 15.8% | [5] -10.2% | [6] 13.8%

CCCc1[nH]n(-c2ccccc2)c(=O)c1N=Nc1ccc(Cl)cc1
inactive: [1] -4.25% | [2] -6.65% | [3] -9.95% | [4] -5.1% | [5] -7.6% | [6] -0.8%

NC(=S)c1ccc[n+](Cc2c(Cl)cccc2Cl)c1
inactive: [1] 11.9% | [2] 3.6% | [3] -0.8% | [4] -13.3% | [5] -0.15% | [6] -4.4%

CC1=CC2CC(C)C1(C)CCc1ccoc12 (stereo unspecified)
inactive: [1] 2.8% | [2] -11.7% | [3] -2.8% | [4] 6.75% | [5] 9.85% | [6] 4.7%

CC(=O)N1C(NN(C)C)CCN1c1ccccc1 (stereo unspecified)
inactive: [1] 36% | [2] -28.9% | [3] 13.6% | [4] -4.75% | [5] -22.5% | [6] 2.95%

CCCCOC(=O)/C=C/c1ccc(OC(C)C)cc1
inactive: [1] 3.95% | [2] -9% | [3] -9.4% | [4] -48.1% | [5] 19.9% | [6] -10.4%

CCOC(=O)C(Br)CN1C(=O)c2ccccc2C1=O (stereo unspecified)
inactive: [1] 5.5% | [2] -7.1% | [3] -5.35% | [4] 12.6% | [5] 42% | [6] 13.6%

NS(=O)(=O)c1ccc(NC(=S)/N=C\c2c(O)[nH]c(=O)[nH]c2=O)cc1
inactive: [1] -13% | [2] -16.3% | [3] -18.3% | [4] 15.7% | [5] -12.6% | [6] -11%

CCOC(=O)OC1CCC2(C)C(=CCC3C2CCC2(C)C(C(C)CCCC(C)C)CCC32)C1 (stereo unspecified)
inactive: [1] -3.95% | [2] -19.1% | [3] 0.6% | [4] 9.5% | [5] 4.25% | [6] -4.3%

CCOC(=O)c1ccc(OCC)cc1O
inactive: [1] 2.25% | [2] -8% | [3] 0.6% | [4] -17.6% | [5] -30.4% | [6] -15.8%

ClCCc1ccccc1CC1=NCCc2ccccc21
inactive: [1] 18.6% | [2] -26.4% | [3] -23.7% | [4] 6.3% | [5] -12.8% | [6] 54.8%

C1=C(CN2CCCCC2)Oc2ccccc2O1
inactive: [1] 25.3% | [2] 36.9% | [3] 42.5% | [4] 46% | [5] 21.3% | [6] 34.9%

O=C(Oc1ccc(-c2ccc([N+](=O)[O-])cc2)cc1)c1ccccc1
inactive: [1] 29.8% | [2] 3.9% | [3] 17% | [4] 15.4% | [5] 19.9% | [6] 8.25%
